Data reported in PMC11006913.

Columns and labels:
Test in all cases: PBM; 200 nM protein, PBS
Details in all cases: dsDNA, one strand shown
[1] = molecular target: HESX1 (Homo sapiens, UniProt Q9UBX0 95-180, R165K)
[2] = molecular target: SHOX (Homo sapiens, UniProt O15266 103-189)
[3] = molecular target: ALX4 (Homo sapiens, UniProt Q9H161 200-286, Q225E)
[4] = molecular target: HESX1 (Homo sapiens, UniProt Q9UBX0 95-180)
[5] = molecular target: MSX2 (Homo sapiens, UniProt P35548 130-214, R199I)
MSX2, sequence (P35548 130-214 R199I): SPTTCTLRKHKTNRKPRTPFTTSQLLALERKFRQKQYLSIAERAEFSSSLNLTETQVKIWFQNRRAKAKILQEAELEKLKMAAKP

[6] = molecular target: ALX1 (Homo sapiens, UniProt Q15699 118-204, L144V)
ALX1 (Homo sapiens, UniProt Q15699 118-204, L144V), sequence (Q15699 118-204 L144V): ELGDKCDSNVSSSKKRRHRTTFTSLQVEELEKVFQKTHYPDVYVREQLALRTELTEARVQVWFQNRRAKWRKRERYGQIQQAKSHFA

[7] = molecular target: ALX3 (Homo sapiens, UniProt O95076 139-225, N203Q)
ALX3 (Homo sapiens, UniProt O95076 139-225, N203Q), sequence (O95076 139-225 N203Q): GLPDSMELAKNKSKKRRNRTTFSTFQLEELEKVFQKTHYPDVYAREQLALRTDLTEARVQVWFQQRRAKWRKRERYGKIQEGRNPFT

[8] = molecular target: SHOX (Homo sapiens, UniProt O15266 103-189, R173C)
SHOX (Homo sapiens, UniProt O15266 103-189, R173C), sequence (O15266 103-189 R173C): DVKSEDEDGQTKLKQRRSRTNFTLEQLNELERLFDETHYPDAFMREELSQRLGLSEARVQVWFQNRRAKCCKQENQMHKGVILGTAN

[9] = molecular target: ALX1 (Homo sapiens, UniProt Q15699 118-204, L144R)
ALX1 (Homo sapiens, UniProt Q15699 118-204, L144R), sequence (Q15699 118-204 L144R): as the sequence (Q15699 118-204 L144V) above, with V27R counted along it

[10] = molecular target: ALX3 (Homo sapiens, UniProt O95076 139-225)
ALX3 (Homo sapiens, UniProt O95076 139-225), sequence (O95076 139-225): as the sequence (O95076 139-225 N203Q) above, with Q65N counted along it

[11] = molecular target: PROP1 (Homo sapiens, UniProt O75360 56-141)
PROP1 (Homo sapiens, UniProt O75360 56-141), sequence (O75360 56-141): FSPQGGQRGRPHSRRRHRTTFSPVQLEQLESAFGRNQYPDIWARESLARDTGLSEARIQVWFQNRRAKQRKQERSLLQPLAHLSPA

[12] = molecular target: HESX1 (Homo sapiens, UniProt Q9UBX0 95-180, R109Q)
HESX1 (Homo sapiens, UniProt Q9UBX0 95-180, R109Q), sequence (Q9UBX0 95-180 R109Q): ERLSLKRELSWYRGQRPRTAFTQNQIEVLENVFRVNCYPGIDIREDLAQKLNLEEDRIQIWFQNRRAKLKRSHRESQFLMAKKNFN

[13] = molecular target: PROP1 (Homo sapiens, UniProt O75360 56-141, R99H)
PROP1 (Homo sapiens, UniProt O75360 56-141, R99H), sequence (O75360 56-141 R99H): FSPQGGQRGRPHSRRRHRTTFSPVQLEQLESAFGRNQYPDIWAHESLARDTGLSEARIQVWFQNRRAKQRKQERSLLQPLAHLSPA

[14] = molecular target: ALX3 (Homo sapiens, UniProt O95076 139-225, L168Q)
ALX3 (Homo sapiens, UniProt O95076 139-225, L168Q), sequence (O95076 139-225 L168Q): as the sequence (O95076 139-225 N203Q) above, with L30Q, Q65N counted along it

[15] = molecular target: HESX1 (Homo sapiens, UniProt Q9UBX0 95-180, P111T)
HESX1 (Homo sapiens, UniProt Q9UBX0 95-180, P111T), sequence (Q9UBX0 95-180 P111T): as the sequence (Q9UBX0 95-180 R109Q) above, with Q15R, P17T counted along it

[16] = molecular target: ALX3 (Homo sapiens, UniProt O95076 139-225, L168V)
ALX3 (Homo sapiens, UniProt O95076 139-225, L168V), sequence (O95076 139-225 L168V): as the sequence (O95076 139-225 N203Q) above, with L30V, Q65N counted along it

[17] = molecular target: PROP1 (Homo sapiens, UniProt O75360 56-141, F88S)
PROP1 (Homo sapiens, UniProt O75360 56-141, F88S), sequence (O75360 56-141 F88S): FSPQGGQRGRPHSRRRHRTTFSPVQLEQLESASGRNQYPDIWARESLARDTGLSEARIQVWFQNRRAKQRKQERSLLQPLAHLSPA

[18] = molecular target: HESX1 (Homo sapiens, UniProt Q9UBX0 95-180, F115L)
HESX1 (Homo sapiens, UniProt Q9UBX0 95-180, F115L), sequence (Q9UBX0 95-180 F115L): as the sequence (Q9UBX0 95-180 R109Q) above, with Q15R, F21L counted along it

[19] = molecular target: ALX1 (Homo sapiens, UniProt Q15699 118-204)
ALX1 (Homo sapiens, UniProt Q15699 118-204), sequence (Q15699 118-204): as the sequence (Q15699 118-204 L144V) above, with V27L counted along it

[20] = molecular target: ALX3 (Homo sapiens, UniProt O95076 139-225, N203S)
ALX3 (Homo sapiens, UniProt O95076 139-225, N203S), sequence (O95076 139-225 N203S): as the sequence (O95076 139-225 N203Q) above, with Q65S counted along it

ALX4, sequence (Q9H161 200-286 Q225E): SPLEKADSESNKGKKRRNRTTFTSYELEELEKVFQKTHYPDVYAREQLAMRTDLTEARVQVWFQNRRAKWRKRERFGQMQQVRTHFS
SHOX (Homo sapiens, UniProt O15266 103-189), sequence (O15266 103-189): as the sequence (O15266 103-189 R173C) above, with C71R counted along it
HESX1 (Homo sapiens, UniProt Q9UBX0 95-180), sequence (Q9UBX0 95-180): as the sequence (Q9UBX0 95-180 R109Q) above, with Q15R counted along it
HESX1 (Homo sapiens, UniProt Q9UBX0 95-180, R165K), sequence (Q9UBX0 95-180 R165K): as the sequence (Q9UBX0 95-180 R109Q) above, with Q15R, R71K counted along it

Sequence | binding signal [1] | binding signal [2] | binding signal [3] | binding signal [4] | binding signal [5] | binding signal [6] | binding signal [7] | binding signal [8] | binding signal [9] | binding signal [10] | binding signal [11] | binding signal [12] | binding signal [13] | binding signal [14] | binding signal [15] | binding signal [16] | binding signal [17] | binding signal [18] | binding signal [19] | binding signal [20]
CCAATTAA | 13.6 upbm affinity estimate (log intensity, higher = more binding, comparable within an allelic series) | 12.7 upbm affinity estimate (log intensity, higher = more binding, comparable within an allelic series) | 14.1 upbm affinity estimate (log intensity, higher = more binding, comparable within an allelic series) | 13.5 upbm affinity estimate (log intensity, higher = more binding, comparable within an allelic series) | 13.3 upbm affinity estimate (log intensity, higher = more binding, comparable within an allelic series) | 12.2 upbm affinity estimate (log intensity, higher = more binding, comparable within an allelic series) | 8.51 upbm affinity estimate (log intensity, higher = more binding, comparable within an allelic series) | 10.3 upbm affinity estimate (log intensity, higher = more binding, comparable within an allelic series) | 11.9 upbm affinity estimate (log intensity, higher = more binding, comparable within an allelic series) | 12.9 upbm affinity estimate (log intensity, higher = more binding, comparable within an allelic series) | 12 upbm affinity estimate (log intensity, higher = more binding, comparable within an allelic series) | 10.8 upbm affinity estimate (log intensity, higher = more binding, comparable within an allelic series) | 12.2 upbm affinity estimate (log intensity, higher = more binding, comparable within an allelic series) | 11.2 upbm affinity estimate (log intensity, higher = more binding, comparable within an allelic series) | 12.2 upbm affinity estimate (log intensity, higher = more binding, comparable within an allelic series) | 10.8 upbm affinity estimate (log intensity, higher = more binding, comparable within an allelic series) | 7.84 upbm affinity estimate (log intensity, higher = more binding, comparable within an allelic series) | 8.43 upbm affinity estimate (log intensity, higher = more binding, comparable within an allelic series) | 12.8 upbm affinity estimate (log intensity, higher = more binding, comparable within an allelic series) | 8.7 upbm affinity estimate (log intensity, higher = more binding, comparable within an allelic series)
AAATTAAT | 11.7 upbm affinity estimate (log intensity, higher = more binding, comparable within an allelic series) | 11.9 upbm affinity estimate (log intensity, higher = more binding, comparable within an allelic series) | 13.3 upbm affinity estimate (log intensity, higher = more binding, comparable within an allelic series) | 11.5 upbm affinity estimate (log intensity, higher = more binding, comparable within an allelic series) | 12.2 upbm affinity estimate (log intensity, higher = more binding, comparable within an allelic series) | 11.9 upbm affinity estimate (log intensity, higher = more binding, comparable within an allelic series) | 8.56 upbm affinity estimate (log intensity, higher = more binding, comparable within an allelic series) | 9.34 upbm affinity estimate (log intensity, higher = more binding, comparable within an allelic series) | 11.6 upbm affinity estimate (log intensity, higher = more binding, comparable within an allelic series) | 12.5 upbm affinity estimate (log intensity, higher = more binding, comparable within an allelic series) | 11.2 upbm affinity estimate (log intensity, higher = more binding, comparable within an allelic series) | 8.9 upbm affinity estimate (log intensity, higher = more binding, comparable within an allelic series) | 10.9 upbm affinity estimate (log intensity, higher = more binding, comparable within an allelic series) | 10.6 upbm affinity estimate (log intensity, higher = more binding, comparable within an allelic series) | 10.4 upbm affinity estimate (log intensity, higher = more binding, comparable within an allelic series) | 10 upbm affinity estimate (log intensity, higher = more binding, comparable within an allelic series) | 7.7 upbm affinity estimate (log intensity, higher = more binding, comparable within an allelic series) | 7.97 upbm affinity estimate (log intensity, higher = more binding, comparable within an allelic series) | 12.5 upbm affinity estimate (log intensity, higher = more binding, comparable within an allelic series) | 8.72 upbm affinity estimate (log intensity, higher = more binding, comparable within an allelic series)
CCCTACGG | 6.51 upbm affinity estimate (log intensity, higher = more binding, comparable within an allelic series) | – | – | 6.45 upbm affinity estimate (log intensity, higher = more binding, comparable within an allelic series) | – | – | – | – | – | – | – | 6.54 upbm affinity estimate (log intensity, higher = more binding, comparable within an allelic series) | – | – | 6.48 upbm affinity estimate (log intensity, higher = more binding, comparable within an allelic series) | – | – | 6.43 upbm affinity estimate (log intensity, higher = more binding, comparable within an allelic series) | – | –
GCAAGGGC | 6.38 upbm affinity estimate (log intensity, higher = more binding, comparable within an allelic series) | – | – | 6.38 upbm affinity estimate (log intensity, higher = more binding, comparable within an allelic series) | – | – | – | – | – | – | – | 6.49 upbm affinity estimate (log intensity, higher = more binding, comparable within an allelic series) | – | – | 6.49 upbm affinity estimate (log intensity, higher = more binding, comparable within an allelic series) | – | – | 6.53 upbm affinity estimate (log intensity, higher = more binding, comparable within an allelic series) | – | –
CAATTAAC | 13.1 upbm affinity estimate (log intensity, higher = more binding, comparable within an allelic series) | 12.1 upbm affinity estimate (log intensity, higher = more binding, comparable within an allelic series) | 13.5 upbm affinity estimate (log intensity, higher = more binding, comparable within an allelic series) | 13.1 upbm affinity estimate (log intensity, higher = more binding, comparable within an allelic series) | 13.1 upbm affinity estimate (log intensity, higher = more binding, comparable within an allelic series) | 11.8 upbm affinity estimate (log intensity, higher = more binding, comparable within an allelic series) | 8.37 upbm affinity estimate (log intensity, higher = more binding, comparable within an allelic series) | 9.74 upbm affinity estimate (log intensity, higher = more binding, comparable within an allelic series) | 11.5 upbm affinity estimate (log intensity, higher = more binding, comparable within an allelic series) | 12.7 upbm affinity estimate (log intensity, higher = more binding, comparable within an allelic series) | 11.6 upbm affinity estimate (log intensity, higher = more binding, comparable within an allelic series) | 9.81 upbm affinity estimate (log intensity, higher = more binding, comparable within an allelic series) | 11.8 upbm affinity estimate (log intensity, higher = more binding, comparable within an allelic series) | 10.8 upbm affinity estimate (log intensity, higher = more binding, comparable within an allelic series) | 11.7 upbm affinity estimate (log intensity, higher = more binding, comparable within an allelic series) | 10.3 upbm affinity estimate (log intensity, higher = more binding, comparable within an allelic series) | 7.68 upbm affinity estimate (log intensity, higher = more binding, comparable within an allelic series) | 7.95 upbm affinity estimate (log intensity, higher = more binding, comparable within an allelic series) | 12.5 upbm affinity estimate (log intensity, higher = more binding, comparable within an allelic series) | 8.57 upbm affinity estimate (log intensity, higher = more binding, comparable within an allelic series)
GTCAATTA | 13.1 upbm affinity estimate (log intensity, higher = more binding, comparable within an allelic series) | 12.4 upbm affinity estimate (log intensity, higher = more binding, comparable within an allelic series) | 13.4 upbm affinity estimate (log intensity, higher = more binding, comparable within an allelic series) | 13.1 upbm affinity estimate (log intensity, higher = more binding, comparable within an allelic series) | 12.6 upbm affinity estimate (log intensity, higher = more binding, comparable within an allelic series) | 11.8 upbm affinity estimate (log intensity, higher = more binding, comparable within an allelic series) | 8.23 upbm affinity estimate (log intensity, higher = more binding, comparable within an allelic series) | 9.5 upbm affinity estimate (log intensity, higher = more binding, comparable within an allelic series) | 11.4 upbm affinity estimate (log intensity, higher = more binding, comparable within an allelic series) | 12.5 upbm affinity estimate (log intensity, higher = more binding, comparable within an allelic series) | 11.4 upbm affinity estimate (log intensity, higher = more binding, comparable within an allelic series) | 9.32 upbm affinity estimate (log intensity, higher = more binding, comparable within an allelic series) | 11.8 upbm affinity estimate (log intensity, higher = more binding, comparable within an allelic series) | 10.7 upbm affinity estimate (log intensity, higher = more binding, comparable within an allelic series) | 11.6 upbm affinity estimate (log intensity, higher = more binding, comparable within an allelic series) | 10.1 upbm affinity estimate (log intensity, higher = more binding, comparable within an allelic series) | 7.62 upbm affinity estimate (log intensity, higher = more binding, comparable within an allelic series) | 7.69 upbm affinity estimate (log intensity, higher = more binding, comparable within an allelic series) | 12.4 upbm affinity estimate (log intensity, higher = more binding, comparable within an allelic series) | 8.41 upbm affinity estimate (log intensity, higher = more binding, comparable within an allelic series)
